# Source: PubChem BioAssay AID1159580 (chemical genetic matrix, 2015)
# Several values for one entry are separate records, joined by “and”; a condition that tells them apart may be missing. Equal entries are not always repeated. The whole screen tested about 5,500 compounds, of which about 2,000 (36%) were called active. Roughly 18% stayed inconclusive and do not appear here. No stated cut-off is given here; in the data, active means normalized growth mostly below about 0.91 (no sharp cut-off); inconclusive means no clear call, values can overlap the other calls; inactive means mostly above about 0.92. This is one part of the list. Where a structure was tested more than once in an assay, its records may differ in their call.
# Test: chemical genetic growth profiling, strain panel (AID 1159580);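 further: tested at 20 µM; growth read once vehicle control cultures reached saturation at 30 °C; 1 = growth at the plate median or of vehicle wells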
# Conditions: growth OD
smiles,measurement,setting,value
CC(C)COCC(CN(Cc1ccccc1)c1ccccc1)N1CCCC1 (stereo not given),normalized growth,"S. cerevisiae deletion strains, locus YJR075W, strain HOC1, stronger effect = lower value",0.798 (active) and 1.01 (inactive)
same,normalized growth,"S. cerevisiae deletion strains, locus YKL009W, strain mrt4, stronger effect = lower value",0.935 (inactive)
same,normalized growth,"S. cerevisiae deletion strains, locus YKL068W, stronger effect = lower value",0.989 (inactive)
same,normalized growth,"S. cerevisiae deletion strains, locus YKL085W, strain MDH1 (second series), stronger effect = lower value",0.979 (inactive)
same,normalized growth,"S. cerevisiae deletion strains, locus YKL085W, strain MDH1, stronger effect = lower value",0.979 (inactive)
same,normalized growth,"S. cerevisiae deletion strains, locus YKL160W, strain elf1, stronger effect = lower value",1.02 (inactive)
same,normalized growth,"S. cerevisiae deletion strains, locus YKL190W, strain CNB1, stronger effect = lower value",0.923 (inactive)
same,normalized growth,"S. cerevisiae deletion strains, locus YKR001C, strain vps1, stronger effect = lower value",0.793 (active)
same,normalized growth,"S. cerevisiae deletion strains, locus YKR026C, strain gcn3, stronger effect = lower value",1.03 (inactive)
same,normalized growth,"S. cerevisiae deletion strains, locus YKR091W, strain srl3, stronger effect = lower value",1.02 (inactive)
same,normalized growth,"S. cerevisiae deletion strains, locus YLL001W, strain dnm1, stronger effect = lower value",1.03 (inactive)
same,normalized growth,"S. cerevisiae deletion strains, locus YLL026W, stronger effect = lower value",1.02 (inactive)
same,normalized growth,"S. cerevisiae deletion strains, locus YLL041C, strain sdh2, stronger effect = lower value",1.05 (inactive)
same,normalized growth,"S. cerevisiae deletion strains, locus YLR027C, strain aat2, stronger effect = lower value",1.01 (inactive)
same,normalized growth,"S. cerevisiae deletion strains, locus YLR039C, strain RIC1, stronger effect = lower value",0.705 (inactive)
same,normalized growth,"S. cerevisiae deletion strains, locus YLR058C, strain SHM2, stronger effect = lower value",0.858 (active)
same,normalized growth,"S. cerevisiae deletion strains, locus YLR102C, strain apc9, stronger effect = lower value",0.989 (inactive)
same,normalized growth,"S. cerevisiae deletion strains, locus YLR113W, strain HOG1, stronger effect = lower value",1.01 (inactive)
same,normalized growth,"S. cerevisiae deletion strains, locus YLR221C, strain rsa3, stronger effect = lower value",0.996 (inactive)
same,normalized growth,"S. cerevisiae deletion strains, locus YLR258W, strain gsy2, stronger effect = lower value",1.03 (inactive)
same,normalized growth,"S. cerevisiae deletion strains, locus YLR262C, strain YPT6 (second series), stronger effect = lower value",1.01 (inactive)
same,normalized growth,"S. cerevisiae deletion strains, locus YLR262C, strain YPT6, stronger effect = lower value",0.59 (active)
same,normalized growth,"S. cerevisiae deletion strains, locus YLR268W, strain sec22, stronger effect = lower value",0.935 (inactive)
same,normalized growth,"S. cerevisiae deletion strains, locus YLR320W, strain mms22, stronger effect = lower value",0.948 (inactive)
same,normalized growth,"S. cerevisiae deletion strains, locus YLR330W, strain CHS5, stronger effect = lower value",0.95 (inactive)
same,normalized growth,"S. cerevisiae deletion strains, locus YLR342W, strain FKS1 (second series), stronger effect = lower value",0.707 (active)
same,normalized growth,"S. cerevisiae deletion strains, locus YLR342W, strain FKS1, stronger effect = lower value",1 (inactive)
same,normalized growth,"S. cerevisiae deletion strains, locus YLR357W, strain rsc2, stronger effect = lower value",1.01 (inactive)
same,normalized growth,"S. cerevisiae deletion strains, locus YLR370C, strain arc18, stronger effect = lower value",1.04 (inactive)
same,normalized growth,"S. cerevisiae deletion strains, locus YLR371W, strain rom2, stronger effect = lower value",0.961 (inactive)
same,normalized growth,"S. cerevisiae deletion strains, locus YLR384C, strain iki3, stronger effect = lower value",1.03 (inactive)
same,normalized growth,"S. cerevisiae deletion strains, locus YLR418C, strain cdc73, stronger effect = lower value",0.698 (active)
same,normalized growth,"S. cerevisiae deletion strains, locus YML016C, strain PPZ1, stronger effect = lower value",0.973 (inactive)
same,normalized growth,"S. cerevisiae deletion strains, locus YML032C, strain rad52, stronger effect = lower value",0.904 (active)
same,normalized growth,"S. cerevisiae deletion strains, locus YML120C, strain ndi1, stronger effect = lower value",1.05 (inactive)
same,normalized growth,"S. cerevisiae deletion strains, locus YML124C, strain tub3, stronger effect = lower value",0.989 (inactive)
same,normalized growth,"S. cerevisiae deletion strains, locus YMR058W, strain fet3, stronger effect = lower value",0.997 (inactive)
same,normalized growth,"S. cerevisiae deletion strains, locus YMR078C, strain ctf18, stronger effect = lower value",0.986 (inactive)
same,normalized growth,"S. cerevisiae deletion strains, locus YMR125W, strain sto1, stronger effect = lower value",1.03 (inactive)
same,normalized growth,"S. cerevisiae deletion strains, locus YMR129W, stronger effect = lower value",1.02 (inactive)
same,normalized growth,"S. cerevisiae deletion strains, locus YMR205C, strain PFK2, stronger effect = lower value",1.02 (inactive)
same,normalized growth,"S. cerevisiae deletion strains, locus YMR223W, strain ubp8, stronger effect = lower value",0.894 (active)
same,normalized growth,"S. cerevisiae deletion strains, locus YMR231W, strain pep5, stronger effect = lower value",1.04 (inactive)
same,normalized growth,"S. cerevisiae deletion strains, locus YMR307W, strain GAS1, stronger effect = lower value",0.726 (inactive)
same,normalized growth,"S. cerevisiae deletion strains, locus YNL067W, strain RPL9B, stronger effect = lower value",0.843 (active)
same,normalized growth,"S. cerevisiae deletion strains, locus YNL071W, strain lat1, stronger effect = lower value",1.03 (inactive)
same,normalized growth,"S. cerevisiae deletion strains, locus YNL128W, strain TEP1, stronger effect = lower value",0.981 (inactive)
same,normalized growth,"S. cerevisiae deletion strains, locus YNL153C, strain GIM3, stronger effect = lower value",0.823 (active)
same,normalized growth,"S. cerevisiae deletion strains, locus YNL175C, strain NOP13, stronger effect = lower value",1 (inactive)
same,normalized growth,"S. cerevisiae deletion strains, locus YNL183C, strain NPR1, stronger effect = lower value",0.935 (inactive)
same,normalized growth,"S. cerevisiae deletion strains, locus YNL197C, strain WHI3, stronger effect = lower value",1.02 (inactive)
same,normalized growth,"S. cerevisiae deletion strains, locus YNL209W, strain ssb2, stronger effect = lower value",1.03 (inactive)
same,normalized growth,"S. cerevisiae deletion strains, locus YNL224C, strain SQS1, stronger effect = lower value",1.01 (inactive)
same,normalized growth,"S. cerevisiae deletion strains, locus YNL233W, strain BNI4, stronger effect = lower value",0.781 (active)
same,normalized growth,"S. cerevisiae deletion strains, locus YNL248C, strain rpa49, stronger effect = lower value",1.02 (inactive)
same,normalized growth,"S. cerevisiae deletion strains, locus YNL250W, strain rad50, stronger effect = lower value",0.957 (inactive)
same,normalized growth,"S. cerevisiae deletion strains, locus YNL271C, strain bni1, stronger effect = lower value",0.992 (inactive)
same,normalized growth,"S. cerevisiae deletion strains, locus YNL298W, strain CLA4, stronger effect = lower value",0.994 (inactive)
same,normalized growth,"S. cerevisiae deletion strains, locus YNL307C, strain MCK1, stronger effect = lower value",0.965 (inactive)
same,normalized growth,"S. cerevisiae deletion strains, locus YNL322C, strain KRE1 (second series), stronger effect = lower value",1.06 (inactive)
same,normalized growth,"S. cerevisiae deletion strains, locus YNL322C, strain KRE1, stronger effect = lower value",1 (inactive)
same,normalized growth,"S. cerevisiae deletion strains, locus YNR049C, strain mso1, stronger effect = lower value",1.02 (inactive)
same,normalized growth,"S. cerevisiae deletion strains, locus YNR052C, strain pop2, stronger effect = lower value",0.887 (active)
same,normalized growth,"S. cerevisiae deletion strains, locus YOL006C, strain TOP1, stronger effect = lower value",0.242 (active)
same,normalized growth,"S. cerevisiae deletion strains, locus YOL012C, strain htz1",0.611 (inactive)
same,normalized growth,"S. cerevisiae deletion strains, locus YOL147C, strain pex11, stronger effect = lower value",0.989 (inactive)
same,normalized growth,"S. cerevisiae deletion strains, locus YOR001W, strain rrp6, stronger effect = lower value",1.01 (inactive)
same,normalized growth,"S. cerevisiae deletion strains, locus YOR061W, strain CKA2, stronger effect = lower value",0.93 (inactive)
same,normalized growth,"S. cerevisiae deletion strains, locus YOR069W, strain VPS5, stronger effect = lower value",0.983 (inactive)
same,normalized growth,"S. cerevisiae deletion strains, locus YOR070C, strain gyp1, stronger effect = lower value",1.02 (inactive)
same,normalized growth,"S. cerevisiae deletion strains, locus YOR080W, strain dia2, stronger effect = lower value",1.06 (inactive)
same,normalized growth,"S. cerevisiae deletion strains, locus YOR083W, strain WHI5 (second series), stronger effect = lower value",1.03 (inactive)
same,normalized growth,"S. cerevisiae deletion strains, locus YOR083W, strain WHI5, stronger effect = lower value",0.967 (inactive)
same,normalized growth,"S. cerevisiae deletion strains, locus YOR106W, strain vam3, stronger effect = lower value",1.03 (inactive)
same,normalized growth,"S. cerevisiae deletion strains, locus YOR136W, strain idh2, stronger effect = lower value",0.954 (inactive)
same,normalized growth,"S. cerevisiae deletion strains, locus YOR144C, strain elg1, stronger effect = lower value",0.99 (inactive)
same,normalized growth,"S. cerevisiae deletion strains, locus YOR184W, strain ser1, stronger effect = lower value",0.888 (inactive)
same,normalized growth,"S. cerevisiae deletion strains, locus YOR231W, strain MKK1, stronger effect = lower value",0.982 (inactive)
same,normalized growth,"S. cerevisiae deletion strains, locus YOR265W, strain rbl2, stronger effect = lower value",1.02 (inactive)
same,normalized growth,"S. cerevisiae deletion strains, locus YOR270C, strain vph1, stronger effect = lower value",0.972 (inactive)
same,normalized growth,"S. cerevisiae deletion strains, locus YOR290C, strain snf2, stronger effect = lower value",1.02 (inactive)
same,normalized growth,"S. cerevisiae deletion strains, locus YOR316C, strain cot1, stronger effect = lower value",0.979 (inactive)
same,normalized growth,"S. cerevisiae deletion strains, locus YPL051W, strain arl3, stronger effect = lower value",0.99 (inactive)
same,normalized growth,"S. cerevisiae deletion strains, locus YPL055C, strain LGE1, stronger effect = lower value",0.653 (active)
same,normalized growth,"S. cerevisiae deletion strains, locus YPL078C, strain atp4, stronger effect = lower value",1.04 (inactive)
same,normalized growth,"S. cerevisiae deletion strains, locus YPL106C, strain sse1, stronger effect = lower value",1.06 (inactive)
same,normalized growth,"S. cerevisiae deletion strains, locus YPL240C, strain hsp82, stronger effect = lower value",1.02 (inactive)
same,normalized growth,"S. cerevisiae deletion strains, locus YPL241C, strain CIN2, stronger effect = lower value",0.98 (inactive) and 1 (inactive)
same,normalized growth,"S. cerevisiae deletion strains, locus YPL256C, strain CLN2, stronger effect = lower value",0.98 (inactive)
same,normalized growth,"S. cerevisiae deletion strains, locus YPR119W, strain clb2, stronger effect = lower value",0.989 (inactive)
same,normalized growth,"S. cerevisiae deletion strains, locus YPR141C, strain kar3, stronger effect = lower value",0.984 (inactive)
same,normalized growth,"S. cerevisiae deletion strains, locus YPR163C, strain tif3, stronger effect = lower value",0.792 (active)
same,normalized growth,"S. cerevisiae deletion strains, locus YPR167C, strain met16, stronger effect = lower value",0.988 (inactive)
same,normalized growth,"S. cerevisiae deletion strains, strain wtn01, stronger effect = lower value",0.912 (inactive)
same,normalized growth,"S. cerevisiae strains, strain wild type, stronger effect = lower value",0.878 (active)
